# Measured values taken from ChEMBL document CHEMBL2218924, “A broad activity screen in support of a chemogenomic map for kinase signalling research and drug discovery” (Biochem J, 2013).
# Biological target: T1, Serine/threonine-protein kinase 3 (Homo sapiens) (UniProt Q13188)
# T1 sequence (whole entry): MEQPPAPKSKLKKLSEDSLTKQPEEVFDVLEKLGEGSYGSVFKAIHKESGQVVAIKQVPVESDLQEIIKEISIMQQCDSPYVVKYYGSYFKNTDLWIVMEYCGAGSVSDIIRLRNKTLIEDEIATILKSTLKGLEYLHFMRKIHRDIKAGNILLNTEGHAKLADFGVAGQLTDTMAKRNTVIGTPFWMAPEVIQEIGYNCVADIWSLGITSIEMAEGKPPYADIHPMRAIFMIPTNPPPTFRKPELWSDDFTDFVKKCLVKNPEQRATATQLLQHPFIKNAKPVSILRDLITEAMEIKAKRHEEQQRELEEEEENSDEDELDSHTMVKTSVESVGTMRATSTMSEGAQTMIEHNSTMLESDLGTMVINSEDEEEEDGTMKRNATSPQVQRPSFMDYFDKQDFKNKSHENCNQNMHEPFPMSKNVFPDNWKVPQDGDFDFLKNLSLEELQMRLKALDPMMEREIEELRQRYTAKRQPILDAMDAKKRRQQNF
# Details: at 1 µM
row,SMILES,residual activity [%]
1,CO[C@H]1C[C@@H]2CC[C@@H](C)[C@@](O)(O2)C(=O)C(=O)N2CCCC[C@H]2C(=O)O[C@H]([C@H](C)C[C@@H]2CC[C@@H](O)[C@H](OC)C2)CC(=O)[C@H](C)/C=C(\C)[C@@H](O)[C@@H](OC)C(=O)[C@H](C)C[C@H](C)/C=C/C=C/C=C/1C,94
2,Nc1nc(Nc2ccc(S(N)(=O)=O)cc2)nn1C(=S)Nc1c(F)cccc1F,0
3,O=C1NC(=O)/C(=C\c2ccc3nccnc3c2)S1,96
4,COc1ccc(CNc2nc(N(CCO)CCO)nc3c2ncn3C(C)C)cc1,107
5,COc1ccc(C(=O)Nc2sc3c(c2C(N)=O)CCCC3)cc1OC,105
6,O=C(Nc1cccc(Nc2cc(Nc3cccc(C(F)(F)F)c3)ncn2)c1)C1CC1,106
7,Oc1ccc(Nc2nc(-c3ccc(Cl)cc3)cs2)cc1,101
8,COc1ccc(OC)c2c(=S)c3ccccc3[nH]c12,96
9,O=C1Nc2cc(Br)ccc2/C1=C1/Nc2ccccc2/C1=N\O,10
10,Nc1cccc(-c2cc3c(Oc4cccc(O)c4)ncnc3[nH]2)c1,99
11,Oc1n[nH]c2nnc(-c3c(-c4ccccc4)nn4ccccc34)cc12,96
12,COc1cccc(-c2cc(=O)c3ccccc3o2)c1N,97
13,Cc1nc2cc3nc(-c4cccs4)cnc3cc2n1C,107
14,O=Nc1c(-c2c(O)[nH]c3ccccc23)[nH]c2ccccc12,6
15,O=C1c2ccccc2-[n+]2ccc3c([nH]c4ccccc43)c21,101
16,CNc1cc2c(Nc3cccc(Br)c3)ncnc2cn1,103
17,O=c1cc(-c2cccc3c2Sc2ccccc2S3)oc(N2CCOCC2)c1,92
18,C[C@@H](N)[C@H]1CC[C@H](C(=O)Nc2ccncc2)CC1,111

row,SMILES,residual activity [%]
1,Cc1nc(-c2ccccc2)c(-c2ccncc2)o1,102
2,CCC(=O)Nc1ccc2ncnc(Nc3cccc(Br)c3)c2c1,121
3,Cn1cnc2cc3c(Nc4cccc(Br)c4)ncnc3cc21,98
4,CC(C)n1cnc2/c(=N/c3cccc(Cl)c3)nc(NCCO)[nH]c21,71
5,Oc1c2ccccc2c2c3c(cccc13)N=N2,16
6,COc1cc2ncnc(Nc3ccc(O)c(Br)c3)c2cc1OC,97
7,N#C/C(=C(\N)Sc1ccc(N)cc1)c1ccccc1C(F)(F)F,76
8,CCOc1cc2ncnc(Nc3cccc(Br)c3)c2cc1OCC,103
9,O=C1NC(=O)c2c1c1c3ccccc3[nH]c1c1[nH]c3cc(Br)ccc3c21,89
10,CC#CC(=O)Nc1cc2c(Nc3ccc(F)c(Cl)c3)ncnc2cn1,103
11,NC(=O)c1ccc2[nH]c(-c3ccc(Oc4ccc(Cl)cc4)cc3)nc2c1,100
12,O=C(Nc1cccc(Nc2nccc(Nc3cccc(C(F)(F)F)c3)n2)c1)C1CC1,89
13,O=c1c2ccccc2[nH]c(=S)n1CCN1CCC(=C(c2ccc(F)cc2)c2ccc(F)cc2)CC1,120
14,Ic1cccc(CSc2nnc(-c3ccncc3)o2)c1,39
15,O=C1NC(=O)/C(=C/c2ccc3c(c2)OC(F)(F)O3)S1,106
16,Cc1ccc(NC2=CC(=O)c3sc(C)nc3C2=O)cc1,109
17,CC(=O)O/N=C1\C(=C2\C(=O)Nc3cc(Br)ccc32)Nc2ccccc21,65

# Biological target: T1, Serine/threonine-protein kinase 3 (Homo sapiens)
# Details: at 10 µM
row,SMILES,residual activity [%]
1,CO[C@H]1C[C@@H]2CC[C@@H](C)[C@@](O)(O2)C(=O)C(=O)N2CCCC[C@H]2C(=O)O[C@H]([C@H](C)C[C@@H]2CC[C@@H](O)[C@H](OC)C2)CC(=O)[C@H](C)/C=C(\C)[C@@H](O)[C@@H](OC)C(=O)[C@H](C)C[C@H](C)/C=C/C=C/C=C/1C,84
2,Nc1nc(Nc2ccc(S(N)(=O)=O)cc2)nn1C(=S)Nc1c(F)cccc1F,1
3,O=C1NC(=O)/C(=C\c2ccc3nccnc3c2)S1,100
4,COc1ccc(CNc2nc(N(CCO)CCO)nc3c2ncn3C(C)C)cc1,104
5,COc1ccc(C(=O)Nc2sc3c(c2C(N)=O)CCCC3)cc1OC,91
6,O=C(Nc1cccc(Nc2cc(Nc3cccc(C(F)(F)F)c3)ncn2)c1)C1CC1,65
7,Oc1ccc(Nc2nc(-c3ccc(Cl)cc3)cs2)cc1,76
8,COc1ccc(OC)c2c(=S)c3ccccc3[nH]c12,93
9,O=C1Nc2cc(Br)ccc2/C1=C1/Nc2ccccc2/C1=N\O,5
10,Nc1cccc(-c2cc3c(Oc4cccc(O)c4)ncnc3[nH]2)c1,69
11,Oc1n[nH]c2nnc(-c3c(-c4ccccc4)nn4ccccc34)cc12,86
12,COc1cccc(-c2cc(=O)c3ccccc3o2)c1N,98
13,Cc1nc2cc3nc(-c4cccs4)cnc3cc2n1C,87
14,O=Nc1c(-c2c(O)[nH]c3ccccc23)[nH]c2ccccc12,0
15,O=C1c2ccccc2-[n+]2ccc3c([nH]c4ccccc43)c21,100
16,CNc1cc2c(Nc3cccc(Br)c3)ncnc2cn1,88
17,O=c1cc(-c2cccc3c2Sc2ccccc2S3)oc(N2CCOCC2)c1,93
18,C[C@@H](N)[C@H]1CC[C@H](C(=O)Nc2ccncc2)CC1,105

row,SMILES,residual activity [%]
1,Cc1nc(-c2ccccc2)c(-c2ccncc2)o1,96
2,CCC(=O)Nc1ccc2ncnc(Nc3cccc(Br)c3)c2c1,91
3,Cn1cnc2cc3c(Nc4cccc(Br)c4)ncnc3cc21,92
4,CC(C)n1cnc2/c(=N/c3cccc(Cl)c3)nc(NCCO)[nH]c21,36
5,Oc1c2ccccc2c2c3c(cccc13)N=N2,10
6,COc1cc2ncnc(Nc3ccc(O)c(Br)c3)c2cc1OC,70
7,N#C/C(=C(\N)Sc1ccc(N)cc1)c1ccccc1C(F)(F)F,80
8,CCOc1cc2ncnc(Nc3cccc(Br)c3)c2cc1OCC,71
9,O=C1NC(=O)c2c1c1c3ccccc3[nH]c1c1[nH]c3cc(Br)ccc3c21,62
10,CC#CC(=O)Nc1cc2c(Nc3ccc(F)c(Cl)c3)ncnc2cn1,94
11,NC(=O)c1ccc2[nH]c(-c3ccc(Oc4ccc(Cl)cc4)cc3)nc2c1,74
12,O=C(Nc1cccc(Nc2nccc(Nc3cccc(C(F)(F)F)c3)n2)c1)C1CC1,60
13,O=c1c2ccccc2[nH]c(=S)n1CCN1CCC(=C(c2ccc(F)cc2)c2ccc(F)cc2)CC1,93
14,Ic1cccc(CSc2nnc(-c3ccncc3)o2)c1,15
15,O=C1NC(=O)/C(=C/c2ccc3c(c2)OC(F)(F)O3)S1,102
16,Cc1ccc(NC2=CC(=O)c3sc(C)nc3C2=O)cc1,100
17,CC(=O)O/N=C1\C(=C2\C(=O)Nc3cc(Br)ccc32)Nc2ccccc21,18
